Results filed as inconclusive are left out. Calls of active or inactive are those of the source. Unless noted, the call rests on the fitted dose curve; in most records, active means well fitted curve in the direction sought with a large enough effect in the repeat runs; inconclusive means weak or mixed curves; inactive means no such curve, though single readings can be large; an effect the other way counts as inactive or inconclusive.
Key:
[1] = target: Aryl hydrocarbon receptor (Homo sapiens) (UniProt P35869); test: qHTS assay to identify small molecule that activate the aryl hydrocarbon receptor (AhR) signaling pathway (AID 743085);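 further: HG2L7.5c1 human HepG2 liver cells with stably integrated DRE-driven firefly reporter; series mostly up to about 70 µM; nearly all actives have a fitted effect of over 15% in size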
Procedure, shortened: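 Cell line HG2L7.5c1 (human hepatoma, 20× DRE-luc). Plated, 5 h 37C, compound/DMSO added, 24 h 37C. CellTiter-Fluor 30 min 37C → fluorescence; then ONE-Glo 30 min RT → luminescence.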

[2] = qHTS assay to identify small molecule that activate the aryl hydrocarbon receptor (AhR) signaling pathway - cell viability counter screen (AID 743086);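 further: HepG2 liver cells carrying the AhR DRE luciferase reporter; series mostly up to about 70 µM; nearly all actives have a fitted effect of over 45% in size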
Procedure, shortened: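 Cytotoxicity counter screen: CellTiter-Fluor signal (30 min, 37 C) in 4000 HepG2 cells/well carrying the DRE-luciferase reporter, following 24 h compound exposure at 37 C.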

[3] = target: Peroxisome proliferator-activated receptor gamma (Homo sapiens) (UniProt P37231); test: qHTS assay to identify small molecule agonists of the peroxisome proliferator-activated receptor gamma (PPARg) signaling pathway (AID 743094; active means well fitted activation curve with a large enough effect in the signal ratio in the repeat runs, not every such curve was filed as active; the % refers to the signal ratio)
Procedure, shortened: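 Cell-based bla reporter, HEK293H background, PPARg-driven UAS. Pre-incubation 5 h, 37C, 5% CO2. Compound 17 h, 37C. Substrate 1 h RT; fluorescence.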

[4] = target: Peroxisome proliferator-activated receptor gamma (Homo sapiens) (UniProt P37231); test: qHTS assay to identify small molecule antagonists of the peroxisome proliferator-activated receptor gamma (PPARg) signaling pathway (AID 743191; calls by dose curve; further: series mostly up to about 63 µM; nearly all actives have a fitted effect of over 30% in size)
Procedure, shortened: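 Beta-lactamase reporter under UAS control in HEK293H PPARg-bla cells; compound treatment 17 h at 37C. Read-out: fluorescence intensity after 1 h room-temperature incubation with LiveBLAzer B/G FRET substrate.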

[5] = qHTS assay to identify small molecule antagonists of the peroxisome proliferator-activated receptor gamma (PPARg) signaling pathway - cell viability counter screen (AID 743194); further: nearly all actives have a fitted effect of over 55% in size
Procedure, shortened: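 Viability was measured as CellTiter-Glo luminescence in GeneBLAzer PPARg UAS-bla HEK293H cells. These cells had been exposed 17 h at 37 C to compounds together with rosiglitazone at 50 nM final, with the beta-lactamase readout taken in the same wells.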

[6] = qHTS assay for small molecule agonists of the antioxidant response element (ARE) signaling pathway (AID 743202; active means well fitted activation curve with a large enough effect in the signal ratio in the repeat runs, not every such curve was filed as active; the % refers to the signal ratio)
Procedure, shortened: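 After 16 hours of compound treatment at 37 C, HepG2 cells with a stably integrated ARE-driven beta-lactamase reporter were loaded 2 hours at room temperature with LiveBLAzer B/G FRET substrate and fluorescence intensity measured.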

[7] = qHTS assay for small molecule activators of the heat shock response signaling pathway - cell viability counter screen (AID 743209); further: nearly all actives have a fitted effect of over 50% in size
Procedure, shortened: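 Same-well multiplex: after 2.5 h room-temperature incubation with LiveBLAzer B/G substrate and fluorescence reading, CellTiter-Glo reagent was added to HSE-bla HeLa cells that had received compound for 5 h at 37 C; luminescence read after 30 min.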

[8] = qHTS assay for small molecule activators of the heat shock response signaling pathway (AID 743210; active means well fitted activation curve with a large enough effect in the signal ratio in the repeat runs, with a control signal flat, not every such curve was filed as active; the % refers to the signal ratio; further: series mostly up to about 63 µM)
Procedure, shortened: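 Compound exposure lasted 5 h at 37 C in HeLa cells carrying a heat-shock-element-driven beta-lactamase reporter. Read-out: fluorescence intensity after 2.5 h room-temperature loading with LiveBLAzer B/G FRET substrate.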

[9] = qHTS assay to identify small molecule agonists of the peroxisome proliferator-activated receptor delta (PPARd) signaling pathway - cell viability counter screen (AID 743211); further: nearly all actives have a fitted effect of over 55% in size
Procedure, shortened: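 HEK293H PPARd-bla, 3000 cells/well; 5 h preincubation 37C/5% CO2; cpd in DMSO, 17 h 37C; B/G FRET substrate 2 h RT; CellTiter-Glo 30 min RT, luminescence.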

[10] = target: Peroxisome proliferator-activated receptor delta (Homo sapiens) (UniProt Q03181); test: qHTS assay to identify small molecule agonists of the peroxisome proliferator-activated receptor delta (PPARd) signaling pathway (AID 743212; calls by dose curve;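 further: HEK293H cells with PPARd UAS beta-lactamase reporter GeneBLAzer system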)
Procedure, shortened: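 Beta-lactamase reporter readout: a ratiometric FRET signal from the LiveBLAzer substrate after 2 h at room temperature. Compound exposure at 37 °C in PPARδ-bla HEK293H cells driven by an upstream activator sequence.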

[11] = qHTS assay to identify small molecule antagonists of the peroxisome proliferator-activated receptor delta (PPARd) signaling pathway - cell viability counter screen (AID 743213); further: nearly all actives have a fitted effect of over 50% in size
Procedure, shortened: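 PPARd-bla HEK293H cells (3000/well) got compound plus 300 nM L165041 agonist for 17 h at 37 C. Viability in the same wells came from CellTiter-Glo luminescence after 30 min at room temperature.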

[12] = target: Peroxisome proliferator-activated receptor delta (Homo sapiens) (UniProt Q03181); test: qHTS assay to identify small molecule antagonists of the peroxisome proliferator-activated receptor delta (PPARd) signaling pathway (AID 743215; active means well fitted inhibition curve with a large enough effect in the signal ratio in the repeat runs, not every such curve was filed as active; the % refers to the signal ratio;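 further: cells stimulated with agonist L165041 at 300 nM final during compound exposure; series mostly up to about 62 µM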)
Procedure, shortened: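 Fluorescence from cleaved LiveBLAzer B/G FRET substrate (2 h, room temperature) reports PPARd-driven beta-lactamase in HEK293H UAS-bla cells. Cells had been treated 17 h at 37 C with compound plus 300 nM final L165041.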

[13] = qHTS assay to identify small molecule agonists of the farnesoid-X-receptor (FXR) signaling pathway - cell viability counter screen (AID 743218); further: nearly all actives have a fitted effect of over 45% in size
Procedure, shortened: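 Readout: CellTiter-Glo luminescence, 30 min RT, multiplexed after the FXR-bla FRET reading. HEK 293T FXR-UAS-bla cells received compound 5 h post-plating and were incubated 16 h at 37 C.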

[14] = qHTS assay to identify small molecule antagonists of the farnesoid-X-receptor (FXR) signaling pathway - cell viability counter screen (AID 743221; active means well fitted cell-killing curve with a large enough effect in the repeat runs, not every such curve was filed as active; further: nearly all actives have a fitted effect of over 50% in size)
Procedure, shortened: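 Luminescence from CellTiter-Glo measures cytotoxicity in GeneBLAzer FXR-UAS-bla HEK 293T cells. Cells were exposed to compounds with 50 uM chenodeoxycholic acid (final) for 16 h at 37 C, in wells also used for the reporter readout.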

[15] = target: Vitamin D3 receptor (Homo sapiens) (UniProt P11473); test: qHTS assay to identify small molecule agonists of the vitamin D receptor (VDR) signaling pathway (AID 743222; calls by dose curve)
Procedure, shortened: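 Following 4 h attachment at 37C, VDR-bla cells (2,000 per well) received DMSO-dissolved compounds or controls. After 16 h incubation, LiveBLAzer B/G FRET substrate was added and fluorescence read 2 h later at room temperature.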

[16] = qHTS assay to identify small molecule agonists of the vitamin D receptor (VDR) signaling pathway - cell viability counter screen (AID 743224); further: series mostly up to about 63 µM; nearly all actives have a fitted effect of over 50% in size
Procedure, shortened: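 In parallel with the bla FRET readout, cytotoxicity toward VDR-bla cells after 16 h compound exposure was assessed by CellTiter-Glo, with luminescence recorded after a 30 min room-temperature incubation.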

[17] = qHTS assay for small molecule agonists of the antioxidant response element (ARE) signaling pathway - cell viability counter screen (AID 743203; calls by dose curve; further: nearly all actives have a fitted effect of over 55% in size)
Procedure, shortened: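 Measured in the same wells as the beta-lactamase ARE reporter, this read-out is CellTiter-Glo luminescence from HepG2 ARE-bla cells given compounds for 16 hrs.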

[18] = target: Bile acid receptor (Homo sapiens) (UniProt Q96RI1); test: qHTS assay to identify small molecule antagonists of the farnesoid-X-receptor (FXR) signaling pathway (AID 743217; active means well fitted inhibition curve with a large enough effect in the signal ratio in the repeat runs, not every such curve was filed as active; the % refers to the signal ratio)
Procedure, shortened: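 FRET fluorescence after 2 h room-temperature LiveBLAzer loading gives the readout. Prior step: FXR-bla HEK 293T cells, seeded and incubated 5 h, received test compounds plus 50 uM final CDCA for 16 h at 37 °C.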

[19] = target: Vitamin D3 receptor (Homo sapiens) (UniProt P11473); test: qHTS assay to identify small molecule antagonists of the vitamin D receptor (VDR) signaling pathway (AID 743223; active means well fitted inhibition curve with a large enough effect in the signal ratio in the repeat runs, not every such curve was filed as active; the % refers to the signal ratio)
Procedure, shortened: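 Antagonist mode uses 1alpha,25-dihydroxyvitamin D3 at 3 nM final as stimulus. VDR-bla cells receive compounds in DMSO, incubate 16 h at 37C, then a beta-lactamase FRET substrate for 2 h at room temperature before fluorescence measurement.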

[20] = target: Bile acid receptor (Homo sapiens) (UniProt Q96RI1); test: qHTS assay to identify small molecule agonists of the farnesoid-X-receptor (FXR) signaling pathway (AID 743220; active means well fitted activation curve with a large enough effect in the signal ratio in the repeat runs, not every such curve was filed as active; the % refers to the signal ratio)
Procedure, shortened: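 FXR-UAS-bla HEK 293T cells carrying a UAS-driven beta-lactamase reporter were plated for 5 h at 37C/5% CO2, then exposed to DMSO-dissolved Tox21 10K compounds for 16 h at 37C. A LiveBLAzer B/G FRET substrate was loaded for 2 h at room temperature before fluorescence reading.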
On the % scale 0 is the no-effect control and ±100 the full control effect.

Sequence of Peroxisome proliferator-activated receptor delta (Homo sapiens) (Q03181 whole entry, looked up): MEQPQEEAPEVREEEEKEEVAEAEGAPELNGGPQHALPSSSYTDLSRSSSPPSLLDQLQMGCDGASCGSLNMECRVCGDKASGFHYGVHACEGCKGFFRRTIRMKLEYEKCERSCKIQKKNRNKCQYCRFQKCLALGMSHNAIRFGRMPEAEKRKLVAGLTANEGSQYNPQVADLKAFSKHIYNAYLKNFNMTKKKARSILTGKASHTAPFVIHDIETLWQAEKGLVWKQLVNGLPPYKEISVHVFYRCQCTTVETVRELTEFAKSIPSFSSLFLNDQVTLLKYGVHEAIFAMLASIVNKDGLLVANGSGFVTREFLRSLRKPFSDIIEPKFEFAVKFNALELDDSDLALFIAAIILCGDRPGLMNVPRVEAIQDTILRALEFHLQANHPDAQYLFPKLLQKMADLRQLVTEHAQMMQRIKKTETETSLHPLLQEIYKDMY
Sequence of Peroxisome proliferator-activated receptor gamma (Homo sapiens) (P37231 whole entry, looked up): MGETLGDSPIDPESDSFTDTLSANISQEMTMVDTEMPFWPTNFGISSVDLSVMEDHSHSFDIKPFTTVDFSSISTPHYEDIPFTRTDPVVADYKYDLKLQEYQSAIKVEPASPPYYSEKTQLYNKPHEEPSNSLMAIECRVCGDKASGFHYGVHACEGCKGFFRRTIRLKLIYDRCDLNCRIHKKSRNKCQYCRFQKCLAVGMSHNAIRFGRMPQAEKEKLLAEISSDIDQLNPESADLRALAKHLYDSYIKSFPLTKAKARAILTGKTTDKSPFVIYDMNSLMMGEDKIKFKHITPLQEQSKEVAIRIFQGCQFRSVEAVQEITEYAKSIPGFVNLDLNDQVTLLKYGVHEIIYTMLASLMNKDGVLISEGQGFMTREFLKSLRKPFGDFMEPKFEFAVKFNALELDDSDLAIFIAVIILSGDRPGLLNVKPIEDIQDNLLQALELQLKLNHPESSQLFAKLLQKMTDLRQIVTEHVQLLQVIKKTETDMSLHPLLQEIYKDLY
Sequence of Vitamin D3 receptor (Homo sapiens) (P11473 whole entry, looked up): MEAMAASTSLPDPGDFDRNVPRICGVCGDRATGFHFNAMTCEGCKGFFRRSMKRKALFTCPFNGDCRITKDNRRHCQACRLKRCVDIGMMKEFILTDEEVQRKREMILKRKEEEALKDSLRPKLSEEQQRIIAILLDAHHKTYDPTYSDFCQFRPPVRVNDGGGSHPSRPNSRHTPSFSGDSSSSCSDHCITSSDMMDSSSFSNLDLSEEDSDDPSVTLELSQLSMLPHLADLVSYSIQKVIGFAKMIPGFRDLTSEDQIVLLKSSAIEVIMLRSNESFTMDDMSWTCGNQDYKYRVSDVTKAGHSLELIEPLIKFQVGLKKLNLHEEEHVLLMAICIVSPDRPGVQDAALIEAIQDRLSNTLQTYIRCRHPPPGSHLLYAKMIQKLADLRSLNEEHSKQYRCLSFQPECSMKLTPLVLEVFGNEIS
Sequence of Aryl hydrocarbon receptor (Homo sapiens) (P35869 whole entry, looked up): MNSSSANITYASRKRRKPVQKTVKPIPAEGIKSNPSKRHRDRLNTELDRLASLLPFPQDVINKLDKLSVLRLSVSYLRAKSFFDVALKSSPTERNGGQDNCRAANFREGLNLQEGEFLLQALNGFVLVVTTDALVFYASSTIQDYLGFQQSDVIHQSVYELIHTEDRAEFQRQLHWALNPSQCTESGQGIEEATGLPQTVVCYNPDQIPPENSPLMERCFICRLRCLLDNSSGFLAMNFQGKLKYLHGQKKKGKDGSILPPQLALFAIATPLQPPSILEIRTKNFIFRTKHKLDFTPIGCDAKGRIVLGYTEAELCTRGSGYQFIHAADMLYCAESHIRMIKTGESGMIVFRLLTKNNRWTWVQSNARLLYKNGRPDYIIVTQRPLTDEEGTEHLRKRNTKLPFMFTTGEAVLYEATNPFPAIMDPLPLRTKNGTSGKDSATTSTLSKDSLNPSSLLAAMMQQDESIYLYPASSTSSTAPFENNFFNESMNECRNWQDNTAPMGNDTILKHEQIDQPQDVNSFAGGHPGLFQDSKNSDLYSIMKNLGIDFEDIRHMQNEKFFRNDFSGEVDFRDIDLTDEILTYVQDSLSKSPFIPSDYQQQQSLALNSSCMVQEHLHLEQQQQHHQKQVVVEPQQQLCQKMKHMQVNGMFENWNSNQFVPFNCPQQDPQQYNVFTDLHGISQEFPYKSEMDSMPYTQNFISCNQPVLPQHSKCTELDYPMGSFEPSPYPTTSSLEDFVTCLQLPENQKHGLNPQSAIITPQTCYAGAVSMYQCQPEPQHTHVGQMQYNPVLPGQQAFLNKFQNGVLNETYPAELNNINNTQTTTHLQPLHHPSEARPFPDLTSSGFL
Sequence of Bile acid receptor (Homo sapiens) (Q96RI1 whole entry, looked up): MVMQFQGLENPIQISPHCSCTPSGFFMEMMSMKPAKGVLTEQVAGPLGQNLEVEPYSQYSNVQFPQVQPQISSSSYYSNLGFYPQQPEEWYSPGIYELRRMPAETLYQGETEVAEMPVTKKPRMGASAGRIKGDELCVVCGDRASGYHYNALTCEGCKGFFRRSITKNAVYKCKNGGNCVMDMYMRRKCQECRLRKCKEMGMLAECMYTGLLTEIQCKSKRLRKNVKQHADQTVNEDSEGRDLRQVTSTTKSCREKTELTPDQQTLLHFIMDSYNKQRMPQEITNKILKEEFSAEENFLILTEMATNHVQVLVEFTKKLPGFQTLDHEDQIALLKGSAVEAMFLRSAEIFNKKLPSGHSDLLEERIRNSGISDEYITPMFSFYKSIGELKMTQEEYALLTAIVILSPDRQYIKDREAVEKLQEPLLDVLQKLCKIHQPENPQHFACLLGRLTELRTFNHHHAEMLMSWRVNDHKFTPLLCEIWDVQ

Cc1cnc(C)c(C)n1
inactive: Potency [1] | Potency [2] | Potency [3] | Potency [4] | Potency [5] | Potency [6] | Potency [7] | Potency [8] | Potency [9] | Potency [10] | Potency [11] | Potency [12] | Potency [13] | Potency [14] | outcome [15] | Potency [16]

CCC(C)=O
inactive: Potency [1] | Potency [2] | Potency [3] | Potency [5] | Potency [6] | Potency [17] | Potency [7] | Potency [8] | Potency [9] | Potency [10] | Potency [11] | Potency [12] | Potency [18] | Potency [13] | Potency [14] | outcome [15] | outcome [19] | Potency [16]

COC(=O)[C@@H]1CC2=CC(=O)CC[C@]2(C)[C@@]23O[C@@H]2C[C@@]2(C)[C@@H](CC[C@@]24CCC(=O)O4)[C@H]13
inactive: Potency [1] | Potency [2] | Potency [3] | Potency [5] | Potency [6] | Potency [17] | Potency [7] | Potency [8] | Potency [9] | Potency [10] | Potency [11] | Potency [13] | Potency [14] | outcome [15] | outcome [19]

CC(COc1ccc(C(C)(C)C)cc1)OS(=O)OCCCl (centres undefined)
inactive: Potency [1] | Potency [2] | Potency [3] | Potency [4] | Potency [5] | Potency [6] | Potency [17] | Potency [7] | Potency [8] | Potency [9] | Potency [10] | Potency [11] | Potency [12] | Potency [13] | Potency [20] | Potency [14] | outcome [19] | Potency [16]

[O]=[Bi]
inactive: activation [1] -0.231% [at 8.47 µM] | viability change, negative = cytotoxic [2] -5.07% [at 8.47 µM] | activation [3] -4.02% [at 7.08 µM] | ratio activity, negative = inhibition [4] 6.53% [at 5.95 µM] | activity change, negative = cytotoxicity [5] -1.71% [at 5.95 µM] | activation [6] -9.19% [at 8.36 µM] | viability change, negative = cytotoxic [17] -0.248% [at 8.36 µM] | activity change, negative = cytotoxicity [7] 0.948% [at 5.95 µM] | activity change, negative = cytotoxicity [9] 2.23% [at 5.95 µM] | activation [10] 2.74% [at 5.95 µM] | viability change, negative = cytotoxic [11] -12.9% [at 6.26 µM] | ratio activity, negative = inhibition [12] 3.78% [at 6.26 µM] | activity change, negative = inhibition [18] 6.5% [at 5.95 µM] | viability change, negative = cytotoxic [13] 7.08% [at 5.95 µM] | activation [20] 0.937% [at 5.95 µM] | activity change, negative = cytotoxicity [14] 2.95% [at 5.95 µM] | activity change, negative = inhibition [19] 5.58% [at 6.95 µM]

COC(OC)(C(=O)c1ccccc1)c1ccccc1
inactive: Potency [1] | Potency [2] | Potency [3] | Potency [4] | Potency [5] | Potency [6] | Potency [17] | Potency [7] | Potency [9] | Potency [10] | Potency [11] | Potency [12] | Potency [13] | Potency [14] | outcome [15] | outcome [19] | Potency [16]

C=CCCCCCCCCCCCCCCCC
inactive: activation [1] -0.177% [at 8.47 µM] | viability change, negative = cytotoxic [2] -2.48% [at 8.47 µM] | activation [3] -3.71% [at 7.08 µM] | ratio activity, negative = inhibition [4] 1.33% [at 5.95 µM] | activity change, negative = cytotoxicity [5] 1.33% [at 5.95 µM] | viability change, negative = cytotoxic [17] -4.17% [at 8.36 µM] | activity change, negative = cytotoxicity [7] 11.1% [at 5.95 µM] | activation [8] -2.33% [at 5.95 µM] | activity change, negative = cytotoxicity [9] -1.2% [at 5.95 µM] | activation [10] -3.43% [at 5.95 µM] | viability change, negative = cytotoxic [11] 13.3% [at 6.26 µM] | activity change, negative = inhibition [18] -5.71% [at 5.95 µM] | viability change, negative = cytotoxic [13] 4.85% [at 5.95 µM] | activation [20] -1.74% [at 5.95 µM] | activity change, negative = cytotoxicity [14] -0.119% [at 5.95 µM] | activation [15] -0.178% [at 6.01 µM] | activity change, negative = inhibition [19] 7.35% [at 6.95 µM] | activity change, negative = cytotoxicity [16] 7.44% [at 5.95 µM]

— PubChem BioAssay (Tox21)
